# Where “and” joins values, the source holds several entries; their conditions need not be identical. Equal values may be shown once. The panel holds about 83,000 compounds, 20% with a hit somewhere; the sample as a whole holds those more often.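 48-hour exposure, single concentration, 96-well plates; percent growth endpoint where 0 means no net growth. Active: below 10.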 Values without a mark were called inactive. Calls of active or inactive are those of the source.
# Tested on: MDA-MB-468 breast
# Assay: NCI-60 one-dose screen, 48 h (100 = growth as untreated, 0 = no growth, -100 = all killed)
# Conditions: 10 µM unless noted
row,Structure (SMILES),growth
1,O=C(Nc1nc2c(s1)CCc1c-2c(Br)n(Cc2ccccc2)c1Br)c1ccccc1,72.8%
2,COc1ccc(NC(=O)c2cc(OC)c(OC)c(OC)c2)cc1O,29.8%
3,CCNC(=O)OCCc1c2ccccc2nc2ccccc12,108%
4,Cc1ccccc1COc1ccc(-c2onc(C)c2-c2ccc(Cl)cc2)cc1,36.1%
5,O=c1[nH][nH]c(=O)c2cc([N+](=O)[O-])ccc12,109%
6,COc1cc(Cn2cc(F)c(=O)[nH]c2=O)cc(OC)c1,106% [50 µM]
7,O=C1Nc2ccc(Cl)cc2/C1=C\c1c(-c2ccc(F)cc2)nc2ccccn12,-13.6% (active)
8,COc1ccc(-n2c(SCc3n[nH]c(=S)o3)nc3ccc(Cl)cc3c2=O)cc1,82.6%
9,O=C(OCCCCOC(=O)n1cnc2ccccc21)n1cnc2ccccc21,112%
10,CCOC(=O)c1ccc(Nc2sc(C(=O)c3ccc(Br)cc3)c(N)c2C#N)cc1,1.55% (active)
11,O=C1Nc2ccccc2/C1=C\c1nc(-c2ccccc2)n2ccccc12,-1.63% (active)
12,O=C1C=CC(n2cc(F)c(=O)[nH]c2=O)O1 (stereo not given),85.3%
13,O=C(/C=C/c1ccc(C(F)(F)F)cc1)c1ccc(Nc2nc(NCCO)nc(N3CCOCC3)n2)cc1,20.4%
14,CC(=O)Nc1ccc2nc3ccc(NC(C)=O)cc3[n+](-c3ccccc3)c2c1,104%
15,Cc1ccccc1NC(=O)c1cc2ccccc2cc1O,79.5%
16,Clc1ccc2c(NCCNc3nc(Cl)nc4ccccc34)ccnc2c1,-88.6% (active)
17,CCOC(=O)c1c(NC(=O)c2ccccc2)sc2c(O)c(CN(CC)CC)ccc12,-2.82% (active)
18,COc1cc(/C=C/C(=O)N2CCN(C(=O)c3cc(OC)c(OC)c(OC)c3)CC2)ccc1OCCCN1C(=O)c2cccc3cccc(c23)C1=O,102%
19,O=C1/C(=C\c2cccc(OCCCCCOc3ccc(Cl)cc3)c2)N=C2SCCCN12,9.3% (active)
20,O=C(c1ccc(Nc2nccc(NCCCNc3ccnc4cc(Cl)ccc34)n2)cc1)N1CCCCC1,29.5%

row,Structure (SMILES),growth
1,C=C1c2nc3ccccc3n2C=C(c2ccc(Cl)cc2)N1Cc1ccc(OC)cc1,80.8%
2,C#CCNCCCN1C(=O)c2ccc3c4c(ccc(c24)C1=O)C(=O)N(CCCNCC#C)C3=O,-85.6% (active)
3,CCc1ccc(-c2ccc(-n3nc(C)c4c(N)nc(Cc5ccccc5)nc43)cc2)cc1,38.9%
4,CCCCCCn1c(-c2ccc(C(=O)O/N=C(\N)c3ccc(OC)cc3)cc2)nc(-c2ccccc2)c1-c1ccccc1,-6.91% (active)
5,COc1cc(NC(=O)CCSc2nc3ccc(C)cc3c(=O)n2Cc2ccccc2)cc(OC)c1OC,68.6%
6,C[C@@H]1CN(c2cnc(C(=O)Nc3cc(F)cc4cccnc34)cn2)C[C@H](C)N1,3.8% (active)
7,O=C(Nc1ccccc1)c1cc(Cl)ccc1O,47.6%
8,CCN(CC)CCC(CNc1ccnc2cc(Cl)ccc12)c1ccc(OC)cc1 (stereo not given),9.36% (active) and -3.58% (active)
9,COc1ccc(C(=O)CC(CC(=O)c2ccc(OC)cc2)c2c(C)nn(-c3ccccc3)c2Cl)cc1,96.4%
10,Nc1ncnc2c1CN(Cc1ccccc1)CC2,112%
11,O=C1OCC2=C1C(c1ccc(Cl)c(Cl)c1)c1cc3c(cc1N2CCO)CCC3 (stereo not given),22.9%
12,N#Cc1nc(-c2ccc(Cl)cc2)oc1N1CCC(S(=O)(=O)N2CCOCC2)CC1,97.5%
13,COc1cccc(NC(=O)c2sc3nc(C)c(C(=O)c4ccccc4)cc3c2N)c1,62.1%
14,COc1ccc(/C=C/C(=O)/C=C/c2cc3ccc(Cl)cc3[nH]c2=O)cc1,87.2%
15,Cc1ccc(S(=O)(=O)Nc2cc(Sc3ccccc3)c(O)c3ccccc23)cc1,-53.9% (active)
16,COc1cccc(-c2nn(-c3ccccc3)cc2-c2ccnc(NCCCNC(=O)c3cccc(C(F)(F)F)c3)c2)c1,17.3%
17,CCOC(=O)Cc1cnc(N/N=C(\C)c2cc3ccccc3o2)s1,99.8%
18,COc1ccc(-c2nn(C(=O)c3cc(OC)c(OC)c(OC)c3)c3cc(N)ccc23)cc1,-1.08% (active)
19,CO[C@H]1/C=C(/C)CCC[C@H](C)[C@H](O)[C@@H](C)C(=O)C(C)(C)[C@@H](O)CC(=O)O[C@@H]1/C(C)=C/c1csc(C)n1,-23.3% (active)
20,ClCc1c(Cl)c(Cl)c(Cl)c(CCl)c1Cl,-74% (active)
